# Results: PubChem BioAssay AID1159580 (chemical genetic matrix, 2015)
# Among all 5,500 compounds or so, about 2,000 (36%) were called active. Another 18% or so got no clear call; they are omitted. The list shows a part of the results. A number with no mark means an inactive call. Cut-off read from the data, not from the text of the source: active = normalized growth mostly below about 0.91 (no sharp cut-off); inconclusive = no clear call, values can overlap the other calls; inactive = mostly above about 0.92.
# Test: chemical genetic growth profiling, strain panel (AID 1159580);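 note: tested at 20 µM; growth read once vehicle control cultures reached saturation at 30 °C; 1 = growth at the plate median or of vehicle wells; lower values mean less growth of the strain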
# Conditions: S. cerevisiae deletion strains, growth OD
# [1] = locus YAL021C, strain ccr4, active compounds read low
# [2] = locus YAL026C, strain drs2, active compounds read low
# [3] = locus YAL030W, strain snc1, active compounds read low
# [4] = locus YBL061C, strain skt5, active compounds read low
# [5] = locus YBR009C, strain hhf1, active compounds read low
# [6] = locus YBR023C, strain chs3, active compounds read low
# [7] = locus YBR171W, strain sec66, active compounds read low
# [8] = locus YBR231C, strain swc5, active compounds read low
# [9] = locus YBR279W, strain paf1, active compounds read low
# [10] = locus YCL011C, strain gbp2, active compounds read low
# [11] = locus YCL016C, strain dcc1, active compounds read low
# [12] = locus YCL061C, strain MRC1, active compounds read low
# [13] = locus YCL069W, strain vba3, active compounds read low
# [14] = locus YCR088W, strain abp1, active compounds read low
# [15] = locus YDL005C, strain med2, active compounds read low
# [16] = locus YDL040C, strain nat1, active compounds read low
# [17] = locus YDR001C, strain nth1, active compounds read low
# [18] = locus YDR069C, strain doa4, active compounds read low
# [19] = locus YDR137W, strain rgp1, active compounds read low
# [20] = locus YDR159W, strain sac3, active compounds read low
# [21] = locus YDR297W, strain sur2, active compounds read low
# [22] = locus YDR334W, strain swr1, active compounds read low
# [23] = locus YDR335W, strain msn5, active compounds read low
# [24] = locus YDR392W, strain spt3, active compounds read low
# [25] = locus YEL003W, strain gim4, active compounds read low
# [26] = locus YEL037C, strain rad23, active compounds read low
# [27] = locus YEL061C, strain CIN8 (second series), active compounds read low
# [28] = locus YER015W, strain faa2, active compounds read low
# [29] = locus YER016W, strain bim1, active compounds read low
# [30] = locus YER111C, strain swi4, active compounds read low
# [31] = locus YER155C, strain BEM2 (second series), active compounds read low
# [32] = locus YFR010W, strain ubp6, active compounds read low
# [33] = locus YGL167C, strain pmr1, active compounds read low
# [34] = locus YGL173C, strain kem1, active compounds read low
# [35] = locus YGL227W, strain vid30, active compounds read low
# [36] = locus YGL240W, strain doc1, active compounds read low
# [37] = locus YGL253W, strain hxk2, active compounds read low
# [38] = locus YHR013C, strain ard1, active compounds read low
# [39] = locus YHR027C, strain rpn1, active compounds read low
# [40] = locus YHR030C, strain SLT2, active compounds read low
# [41] = locus YHR079C, strain IRE1, active compounds read low
# [42] = locus YHR142W, strain chs7, active compounds read low
# [43] = locus YJL092W, strain hpr5, active compounds read low
# [44] = locus YJL095W, strain BCK1 (second series), active compounds read low
# [45] = locus YJL095W, strain BCK1, active compounds read low
# [46] = locus YJL115W, strain asf1, active compounds read low
# [47] = locus YJL129C, strain trk1, active compounds read low
# [48] = locus YJL154C, strain vps35, active compounds read low
# [49] = locus YJL164C, strain tpk1, active compounds read low
# [50] = locus YJL166W, strain qcr8, active compounds read low
# [51] = locus YJL187C, strain SWE1, active compounds read low
# [52] = locus YJR066W, strain TOR1, active compounds read low
# [53] = locus YKL160W, strain elf1, active compounds read low
# [54] = locus YKR026C, strain gcn3, active compounds read low
# [55] = locus YKR091W, strain srl3, active compounds read low
# [56] = locus YLL001W, strain dnm1, active compounds read low
# [57] = locus YLL026W, active compounds read low
# [58] = locus YLL041C, strain sdh2, active compounds read low
# [59] = locus YLR027C, strain aat2, active compounds read low
# [60] = locus YLR113W, strain HOG1, active compounds read low
# [61] = locus YLR221C, strain rsa3, active compounds read low
# [62] = locus YLR258W, strain gsy2, active compounds read low
# [63] = locus YLR262C, strain YPT6 (second series), active compounds read low
# [64] = locus YLR320W, strain mms22, active compounds read low
# [65] = locus YLR342W, strain FKS1, active compounds read low
# [66] = locus YLR357W, strain rsc2, active compounds read low
# [67] = locus YLR370C, strain arc18, active compounds read low
# [68] = locus YLR384C, strain iki3, active compounds read low
# [69] = locus YML120C, strain ndi1, active compounds read low
# [70] = locus YMR058W, strain fet3, active compounds read low
# [71] = locus YMR125W, strain sto1, active compounds read low
# [72] = locus YMR129W, active compounds read low
# [73] = locus YMR205C, strain PFK2, active compounds read low
# [74] = locus YMR231W, strain pep5, active compounds read low
# [75] = locus YNL071W, strain lat1, active compounds read low
# [76] = locus YNL183C, strain NPR1, active compounds read low
# [77] = locus YNL209W, strain ssb2, active compounds read low
# [78] = locus YNL248C, strain rpa49, active compounds read low
# [79] = locus YNL322C, strain KRE1 (second series), active compounds read low
# [80] = locus YNR049C, strain mso1, active compounds read low
# [81] = locus YOR001W, strain rrp6, active compounds read low
# [82] = locus YOR070C, strain gyp1, active compounds read low
# [83] = locus YOR080W, strain dia2, active compounds read low
# [84] = locus YOR083W, strain WHI5, active compounds read low
# [85] = locus YOR106W, strain vam3, active compounds read low
# [86] = locus YOR231W, strain MKK1, active compounds read low
# [87] = locus YOR265W, strain rbl2, active compounds read low
# [88] = locus YOR270C, strain vph1, active compounds read low
# [89] = locus YOR290C, strain snf2, active compounds read low
# [90] = locus YPL051W, strain arl3, active compounds read low
# [91] = locus YPL078C, strain atp4, active compounds read low
# [92] = locus YPL106C, strain sse1, active compounds read low
# [93] = locus YPL240C, strain hsp82, active compounds read low
# [94] = locus YPL256C, strain CLN2, active compounds read low
smiles,measurement,setting,value
C/C(=C\C(=O)OCCCCCCCCC(=O)O)C[C@@H]1OC[C@H](C[C@@H]2O[C@H]2[C@@H](C)[C@H](C)O)[C@@H](O)[C@H]1O,normalized growth,[1],0.96
same,normalized growth,[2],0.958
same,normalized growth,[3],0.96
same,normalized growth,[4],0.987
same,normalized growth,[5],0.961
same,normalized growth,[6],0.979
same,normalized growth,[7],0.929
same,normalized growth,[8],0.938
same,normalized growth,[9],0.986
same,normalized growth,[10],0.972
same,normalized growth,[11],0.967
same,normalized growth,[12],0.965
same,normalized growth,[13],0.957
same,normalized growth,[14],0.952
same,normalized growth,[15],0.973
same,normalized growth,[16],0.982
same,normalized growth,[17],0.956
same,normalized growth,[18],0.982
same,normalized growth,[19],0.99
same,normalized growth,[20],0.936
same,normalized growth,"locus YDR195W, strain ref2",0.964
same,normalized growth,[21],0.988
same,normalized growth,[22],0.951
same,normalized growth,[23],0.963
same,normalized growth,[24],0.941
same,normalized growth,[25],0.969
same,normalized growth,[26],0.968
same,normalized growth,[27],0.967
same,normalized growth,[28],0.99
same,normalized growth,[29],0.974
same,normalized growth,[30],0.93
same,normalized growth,[31],0.959
same,normalized growth,[32],0.984
same,normalized growth,[33],0.973
same,normalized growth,[34],0.979
same,normalized growth,[35],0.965
same,normalized growth,[36],1.01
same,normalized growth,[37],0.912
same,normalized growth,[38],0.985
same,normalized growth,[39],0.987
same,normalized growth,[40],0.895
same,normalized growth,[41],0.919
same,normalized growth,[42],0.98
same,normalized growth,[43],0.96
same,normalized growth,[44],0.965
same,normalized growth,[45],0.898
same,normalized growth,[46],0.954
same,normalized growth,[47],0.993
same,normalized growth,[48],0.968
same,normalized growth,[49],0.98
same,normalized growth,[50],1
same,normalized growth,[51],0.976
same,normalized growth,[52],0.916
same,normalized growth,[53],0.982
same,normalized growth,[54],0.931
same,normalized growth,[55],0.971
same,normalized growth,[56],0.949
same,normalized growth,[57],0.971
same,normalized growth,[58],0.965
same,normalized growth,[59],0.965
same,normalized growth,[60],0.827 (active)
same,normalized growth,[61],0.982
same,normalized growth,[62],0.968
same,normalized growth,[63],0.962
same,normalized growth,[64],0.968
same,normalized growth,[65],0.953
same,normalized growth,[66],0.977
same,normalized growth,[67],0.957
same,normalized growth,[68],0.952
same,normalized growth,[69],0.979
same,normalized growth,[70],0.989
same,normalized growth,[71],0.962
same,normalized growth,[72],0.974
same,normalized growth,[73],0.896
same,normalized growth,[74],0.961
same,normalized growth,[75],0.989
same,normalized growth,[76],0.89
same,normalized growth,[77],1
same,normalized growth,[78],1.02
same,normalized growth,[79],0.947
same,normalized growth,[80],0.951
same,normalized growth,[81],0.991
same,normalized growth,[82],0.969
same,normalized growth,[83],0.948
same,normalized growth,[84],0.996
same,normalized growth,[85],0.979
same,normalized growth,[86],0.904
same,normalized growth,[87],0.982
same,normalized growth,[88],0.987
same,normalized growth,[89],0.979
same,normalized growth,[90],0.984
same,normalized growth,[91],1
same,normalized growth,[92],0.906
same,normalized growth,[93],0.975
same,normalized growth,[94],0.911
CC(=O)[C@H]1CCC2C3CC=C4C[C@@H](OC(=O)CCC(=O)O)CC[C@]4(C)C3CC[C@@]21C (stereo not given in full),normalized growth,[1],0.975
same,normalized growth,[2],0.913
same,normalized growth,[3],0.969
same,normalized growth,[4],0.964
same,normalized growth,[5],0.899 (active)
same,normalized growth,[6],0.96
same,normalized growth,[7],0.898
same,normalized growth,[8],0.975
same,normalized growth,[9],0.961
same,normalized growth,[10],0.957
same,normalized growth,[11],0.965
same,normalized growth,[12],0.962
same,normalized growth,[13],0.983
same,normalized growth,[14],0.966
same,normalized growth,[15],0.941
same,normalized growth,[16],0.973
same,normalized growth,[17],0.971
same,normalized growth,[18],0.966
same,normalized growth,[19],0.556 (active)
same,normalized growth,[20],0.943
same,normalized growth,"locus YDR195W, strain ref2",1.03
same,normalized growth,[21],0.95
same,normalized growth,[22],0.989
same,normalized growth,[23],0.977
same,normalized growth,[24],0.466 (active)
same,normalized growth,[25],0.968
same,normalized growth,[26],0.972
same,normalized growth,[27],0.97
same,normalized growth,[28],0.985
same,normalized growth,[29],0.969
same,normalized growth,[30],0.953
same,normalized growth,[31],0.842 (active)
same,normalized growth,[32],0.966
same,normalized growth,[33],0.928
same,normalized growth,[34],0.898 (active)
same,normalized growth,[35],0.973
same,normalized growth,[36],0.939
same,normalized growth,[37],0.971
same,normalized growth,[38],0.941
same,normalized growth,[39],0.978
same,normalized growth,[40],0.997
same,normalized growth,[41],0.974
same,normalized growth,[42],0.932
same,normalized growth,[43],0.966
same,normalized growth,[44],0.971
same,normalized growth,[45],0.913
same,normalized growth,[46],0.99
same,normalized growth,[47],0.804 (active)
same,normalized growth,[48],0.988
same,normalized growth,[49],0.955
same,normalized growth,[50],0.929
same,normalized growth,[51],0.968
same,normalized growth,[52],0.942
same,normalized growth,[53],0.951
same,normalized growth,[54],0.962
same,normalized growth,[55],0.968
same,normalized growth,[56],0.948
same,normalized growth,[57],0.974
same,normalized growth,[58],0.985
same,normalized growth,[59],0.978
same,normalized growth,[60],0.855
same,normalized growth,[61],0.967
same,normalized growth,[62],0.956
same,normalized growth,[63],0.57 (active)
same,normalized growth,[64],0.796 (active)
same,normalized growth,[65],0.955
same,normalized growth,[66],0.989
same,normalized growth,[67],0.942
same,normalized growth,[68],0.97
same,normalized growth,[69],0.9 (active)
same,normalized growth,[70],0.963
same,normalized growth,[71],0.938
same,normalized growth,[72],0.968
same,normalized growth,[73],0.822 (active)
same,normalized growth,[74],0.975
same,normalized growth,[75],0.845 (active)
same,normalized growth,[76],0.927
same,normalized growth,[77],0.969
same,normalized growth,[78],0.988
same,normalized growth,[79],0.969
same,normalized growth,[80],0.973
same,normalized growth,[81],0.952
same,normalized growth,[82],0.959
same,normalized growth,[83],0.95
same,normalized growth,[84],0.974
same,normalized growth,[85],0.953
same,normalized growth,[86],0.961
same,normalized growth,[87],0.981
same,normalized growth,[88],0.91
same,normalized growth,[89],0.908
same,normalized growth,[90],0.973
same,normalized growth,[91],0.956
same,normalized growth,[92],1
same,normalized growth,[93],0.971
same,normalized growth,[94],0.991
